Shown are actives, neighbours in structure and some others; about 19% of the full set was active somewhere.
LASV entry inh – qHTS for Inhibitors of binding or entry into cells for Lassa Virus; Lassa virus pseudotype entry inhibition, cell reporter; Potency, µM (top dose mostly 37.9 µM), inactives show top-dose activity change, negative = inhibition, usual class: inhibitors; 300,000 tested, 1.2% active; calls by dose curve; tested in HEK293 cells; further: potency means the concentration at half of the fitted maximal effect; on the % scale 0 is the no-effect control and ±100 the full control effect; nearly all actives have a fitted effect of over 50% in size
Marburg entry inh – qHTS for inhibitors of binding or entry into cells for Marburg Virus; Marburg virus pseudotyped entry inhibition, cell reporter; Potency, µM (top dose mostly 37.8 µM), for the others: top-dose activity change, negative = inhibition, hits mostly inhibitors; 300,000 tested, 1.8% active; AID 540276, 2011; calls by dose curve; tested in HEK293 cells; further: potency means the concentration at half of the fitted maximal effect; on the % scale 0 is the no-effect control and ±100 the full control effect
CHX counter – Cycloheximide Counterscreen for Small Molecule Inhibitors of Shiga Toxin; cell reporter, cycloheximide protein synthesis inhibition counterscreen; max response, %; 300,000 tested, 12% active; AID 2314, 2010; in the data active means max response mostly above about 13%, no sharp cut-off; inactive means mostly below about 14%; further: read at 38.3 µM for the half of the compounds with a filed dose; 0% is about no effect
Pf growth 96h – Primary qHTS for delayed death inhibitors of the malarial parasite plastid, 96 hour incubation | Potency, µM (titrated, usually from 28.7 µM), without a hit: at the top dose activity change, negative = inhibition, actives largely listed as inhibitors | P. falciparum luciferase reporter growth, 96 h | 320,000 tested, 6.9% active; further: potency means the concentration at half of the fitted maximal effect; on the % scale 0 is the no-effect control and ±100 the full control effect
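Plates of compound plus infected erythrocytes (2% hematocrit, 0.05% parasitemia final) incubate 96 hours, 37 C, 5% CO2. Detection reagent added; reduced luminescence from the parasites' luciferase reporter flags inhibition.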
Pf growth 48h – Primary qHTS for delayed death inhibitors of the malarial parasite plastid, 48 hour incubation; P. falciparum luciferase growth in erythrocytes, 48 h; Potency, µM (top dose mostly 28.7 µM), inactives show at the highest dose activity change, negative = inhibition, usual class: inhibitors; 310,000 tested, 5.9% active; AID 504832, 2011; further: potency means the concentration at half of the fitted maximal effect; on the % scale 0 is the no-effect control and ±100 the full control effect
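Here the parasites carry a stable luciferase gene and grow inside erythrocytes in Albumax-based RPMI medium with compound for one erythrocytic cycle. Activity is scored as loss of luminescent signal.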
Shiga inhibitor – A qHTS for Small Molecule Inhibitors of Shiga Toxin; inhibition, % at 38.7 µM; 290,000 tested, 9.2% active; AID 2315, 2010; Vero cells, Shiga toxin protein synthesis inhibition reporter; in the data active means inhibition mostly above about 28%, no sharp cut-off; inactive means mostly below about 43%; further: 0% is about no effect
* hit, by the source's call; i = inactive; ? = inconclusive; . = no result given; [ ] = another dose, or the depositor's remark. Unless noted, the call rests on the fitted dose curve; in most records, active means well fitted inhibition curve with a large enough effect; inconclusive means small, poorly fitted or top-dose-only effect, or another doubt; inactive means no such curve, though single readings can be large or run the other way.

SMILES	LASV entry inh	Marburg entry inh	CHX counter	Pf growth 96h	Pf growth 48h	Shiga inhibitor
Cc1ccc(-n2c(O)c(C=N)c(=O)n(-c3ccc(C)cc3)c2=O)cc1	.	.	-2.1	-0.1%	-5.0%	-6.9
O=C(O)c1cccc(S(=O)(=O)N2CCCC2)c1	-14.5%[14.3 µM]	1.3%	2.0	-2.6%	-1.4%	-16.7
COc1ccc(C2(C)NC(=O)N(CC(=O)Nc3ccc(C)cc3Br)C2=O)cc1OC (stereo not drawn)	-1.0%[46.1 µM]	-14.7%[46.1 µM]	-2.9	3.7µM*	?	-10.2
CCN(CC)CCN(Cc1cc2cc3c(cc2[nH]c1=O)OCO3)C(=S)NCCCOC	.	.	1.2	13.1µM*	-6.1%	-4.8
Cc1nonc1OCCNCCNc1ccc([N+](=O)[O-])c2cccnc12	0.9%	-27.4%[46.1 µM]	-1.2	-17.5%	0.4%	-6.0
CCOC(=O)c1cncc(C#CCOC(=O)Nc2ccc(OC(F)(F)F)cc2)c1	.	.	4.4	?	?	4.9
COc1cc(NC(=O)c2cccs2)ccc1NC(=O)c1ccco1	?	-0.8%	40.3*	12.5%	44.0%	126.7*
O=C(Nc1ccon1)Nc1ccc(Cl)cc1Cl	.	.	24.5*	36.6%	31.1%	41.7*
CCOC(=O)c1cnc2c(-c3ccccc3)c(C)nn2c1N	-12.8%	-26.3%	-1.6	?	.	-5.2
NC(=O)c1ccc(OCC(F)(F)C(F)(F)C(F)(F)C(F)(F)C(F)(F)C(F)F)cc1	-1.5%	21.9%	-3.0	11.7µM*	7.0%	-17.4
Cc1ccc(NC(=O)CN2C(=O)N/C(=C\c3cccnc3)C2=O)cc1	-13.1%	-25.0%	11.7	-13.5%	19.3%	-3.9
Clc1ccc(Nc2nc(C3CC3)cs2)cc1	.	.	55.7*	38.6%	.	101.9*
COC(=O)C(Cc1c[nH]c2ccccc12)NC(C)=O (stereo not drawn)	14.9%	4.8%	-5.0	4.15µM*	-6.5%	-1.3
Cn1cccc1/C=N/NC(=O)c1ccc[n+]([O-])c1	.	.	-1.6	-12.8%	5.3%	18.3
Cc1nn(CC(=O)OCC(=O)NCCc2ccc(S(N)(=O)=O)cc2)c(C)c1[N+](=O)[O-]	.	.	.	49.8%	-3.2%	.
Fc1cccc(Nc2nc(-c3ccncc3)nc3ccccc23)c1	-10.2%	?	0.1	4.15µM*	9.28µM*	-14.0
COCCNC(=O)/C(C#N)=C/c1c(N2CCN(c3ccccc3)CC2)nc2c(C)cccn2c1=O	?	?	-5.6	?	13.1µM*	-6.9
CC(=O)c1ccc(NC(=S)Nc2ccc(N3CCOCC3)cc2)cc1	-21.4%	?	11.4	-5.9%	-20.3%	24.8
O=S(=O)(N/N=C\c1ccc(-c2ccccc2Cl)o1)c1ccccc1	-1.2%	1.0%	-1.3	-5.7%	7.4%	18.7
O=C(OCc1ccc(F)cc1Cl)c1ccccn1	4.0%	1.6%	19.7*	-22.5%	34.8%	18.5
CC(=O)Nc1ccc(C(=O)NNC(=O)C2CC2)cc1	.	.	-0.3	45.1%	-4.5%	-7.0
COc1ccc(C(=O)/C=C(\C)Nc2ccc3c(c2)OCO3)cc1	14.1%	2.2%	49.4*	124.5%	171.6%	i
CO/N=C/C(=N\Nc1ccc(OC)cc1)C(=O)c1ccc(OC)cc1	11.2µM*	?	-3.6	?	.	-13.9
Cc1cc(C)c2c(N)c(C(=O)c3ccc(Cl)c(Cl)c3)sc2n1	.	.	21.4	-6.6%	11.6%	81.6*
Cc1occc1C(=O)NCCc1cccc(Cl)c1	4.0%	21.2%	69.4*	93.9%	.	130.2*
SMILES	LASV entry inh	Marburg entry inh	CHX counter	Pf growth 96h	Pf growth 48h	Shiga inhibitor
CN(Cc1ccc(Cl)c(Cl)c1)C(=O)C1=CC=CN2CCS(=O)(=O)N=C12	.	.	.	1.47µM*	9.28µM*	.
CC(C)c1ccc(CNCc2ccccc2)cc1	13.4%	18.3µM*	32.1*	-28.2%	19.7%	59.6*
COc1ccccc1C(=O)Nc1nnc(-c2ccc3c(c2)CCCC3)o1	.	.	18.2	24.4%	.	39.1
CCN1/C(=C/C=C/c2oc3ccc(-c4ccccc4)cc3[n+]2CC)Oc2ccc(-c3ccccc3)cc21	4.47µM*	2.51µM*	-6.6	-22.5%	0.928µM*	-35.4
COc1ccccc1C=CC(=O)C=Cc1ccccc1OC	4.47µM*	?	.	.	.	.
Cc1cc(-c2ccccc2)nc(N2CCC(C(=O)NC(C)C)CC2)n1	?	?	21.8	?	31.4%	-6.3
Clc1cccc(CSc2ccc(-c3cccnc3)nn2)c1	-9.1%[46.1 µM]	-3.6%[46.1 µM]	28.9*	12.2%	-6.5%	50.7
C/C(=N\OC(=O)c1ccc(Cl)c(Cl)c1)c1sc(C)nc1C	14.5%	?	-3.0	?	.	-7.2
Cc1ccc(C(=O)/C=C2/NC(=O)CS2)cc1	10.1%	23.6%	24.8*	183.9%	185.1%	45.0*
CCc1sc(N(C(=O)Cc2ccccc2)c2cccc(F)c2)nc1-c1ccc(C)cc1	?	-3.9%	0.8	?	?	-2.2
O=C(CSc1ccc(-c2cccnc2)nn1)Nc1ccc(Br)cc1	?	-23.8%	-3.0	?	-17.1%	-5.1
Cc1ccc2c(c1)nnn2C1CCN(C(=O)Nc2ccccc2C)CC1	-10.3%	0.0%[46.1 µM]	-3.9	9.5%	?	-13.9
CCCCNC(=O)N(C)c1nc2ccccc2s1	-6.4%	10.5%	50.0*	37.6%	66.6%	67.8*
Cc1ccc(NS(=O)(=O)c2ccc3c(c2)n(C)c(=O)n3C)cc1	.	.	-3.3	?	-2.7%	-5.7
C=C(C)COc1ccc(-c2n[nH]c(C)c2-c2ccc(OC)c(OC)c2)c(O)c1	0.631µM*	?	-3.4	?	?	-3.1
Cc1cccc(Nc2nc(N)c([N+](=O)[O-])c(N3CCCC(C)C3)n2)c1 (stereo not drawn)	?	?	-4.5	?	11.7µM*	-12.0
COc1ccc(-c2nnn(CC(=O)N(CC(=O)NCCC(C)C)c3ccccc3)n2)cc1OC	-5.4%	-1.3%	-2.0	?	?	-10.5
Cc1cccc(C)c1NC(=O)c1c(C)nn(-c2ccccc2)c1Cl	-8.1%	-9.9%	-0.9	?	?	-4.9
NC(=O)CCn1c(C(=O)c2cccc([N+](=O)[O-])c2)c2ccccc2[n+]1[O-]	.	.	-4.0	25.3%	39.4%	-2.3
COc1ccc(C(=O)Nc2cnccn2)cc1[N+](=O)[O-]	.	.	0.6	?	18.9%	-6.5
CCCC[C@]12Cc3cc(C#N)ccc3C(O1)c1c(c3cc(F)ccc3oc1=O)O2	.	.	2.0	1.35µM*	-13.6%[5.75 µM]	i
CC(C)(C)c1ccc(C(=O)Nc2cnccn2)cc1	?	?	27.5*	33.0%	182.3%	40.7*
N#Cc1c(-c2ccccc2)nc(SCC(=O)Nc2ccccc2)[nH]c1=O	-0.3%	-3.0%	8.9	-14.0%	9.1%	-10.2
Cc1cc(C)c(C)c(S(=O)(=O)NCc2ccc(C(=O)N3CCCC3)cc2)c1C	-13.5%	8.6%[46.1 µM]	-0.4	?	6.57µM*	-6.9
Cc1ccc(-c2ccc(C(=O)NCc3ccc(Cl)cc3)o2)c2ccccc12	20.6µM*	4.7%	-2.0	?	?	-9.7
CN(C)S(=O)(=O)Oc1ccccc1C(=O)Nc1ccc(F)cc1	19.3%[46.1 µM]	1.0%[46.1 µM]	1.0	8.9%	2.5%	-2.1
Cc1ccc(Cn2ccnc2C(=O)Nc2ccccc2)cc1	?	17.7%[46.1 µM]	27.1*	99.6%	156.7%	87.1*

Screening data (PubChem)
